SARS 3CLpro inh: SARS-CoV 3CLpro protease inhibition; AID 1706; 0.14% of 290,000 active; recombinant SARS-CoV 3CLpro, quenched FRET peptide cleavage; P0C6X7; inhibition, % at 6 µM; in the data active = inhibition above about 12%
BoNT F protease: inhibitors of Botulinum neurotoxin F light chain protease; Multiplex microsphere protease cleavage assay, flow cytometry; inhibition, % at 10 µM; 0.22% of 360,000 active; AID 588497; in the data active = inhibition above about 35%, passing the limit was not always enough; inconclusive = no clear call, values can overlap the other calls; note: plate controls were buffer without enzyme for full effect and enzyme alone for no effect
Bead autofluor: counter-screen for toxin protease inhibitors: compound fluorescence; compound autofluorescence counterscreen, microsphere flow cytometry; stronger effect = higher value; fluorescence intensity (concentration not given with the values); 3.1% of 360,000 active; in the data active = fluorescence intensity above about 16000; inconclusive = no clear call, values can overlap the other calls
BoNT A protease: inhibitors of Botulinum neurotoxin A light chain protease | multiplex microsphere protease substrate cleavage, flow cytometry | inhibition, % at 10 µM | 0.17% of 360,000 active; note: plate controls were buffer without enzyme for full effect and enzyme alone for no effect
Anthrax LF prot: blocks Bacillus anthracis lethal factor protease; P15917; multiplex microsphere protease cleavage assay, LF; inhibition, % at 10 µM; 0.12% of 360,000 active; AID 588501; note: plate controls were buffer without enzyme for full effect and enzyme alone for no effect
Target sequence (P15917 whole entry, looked up): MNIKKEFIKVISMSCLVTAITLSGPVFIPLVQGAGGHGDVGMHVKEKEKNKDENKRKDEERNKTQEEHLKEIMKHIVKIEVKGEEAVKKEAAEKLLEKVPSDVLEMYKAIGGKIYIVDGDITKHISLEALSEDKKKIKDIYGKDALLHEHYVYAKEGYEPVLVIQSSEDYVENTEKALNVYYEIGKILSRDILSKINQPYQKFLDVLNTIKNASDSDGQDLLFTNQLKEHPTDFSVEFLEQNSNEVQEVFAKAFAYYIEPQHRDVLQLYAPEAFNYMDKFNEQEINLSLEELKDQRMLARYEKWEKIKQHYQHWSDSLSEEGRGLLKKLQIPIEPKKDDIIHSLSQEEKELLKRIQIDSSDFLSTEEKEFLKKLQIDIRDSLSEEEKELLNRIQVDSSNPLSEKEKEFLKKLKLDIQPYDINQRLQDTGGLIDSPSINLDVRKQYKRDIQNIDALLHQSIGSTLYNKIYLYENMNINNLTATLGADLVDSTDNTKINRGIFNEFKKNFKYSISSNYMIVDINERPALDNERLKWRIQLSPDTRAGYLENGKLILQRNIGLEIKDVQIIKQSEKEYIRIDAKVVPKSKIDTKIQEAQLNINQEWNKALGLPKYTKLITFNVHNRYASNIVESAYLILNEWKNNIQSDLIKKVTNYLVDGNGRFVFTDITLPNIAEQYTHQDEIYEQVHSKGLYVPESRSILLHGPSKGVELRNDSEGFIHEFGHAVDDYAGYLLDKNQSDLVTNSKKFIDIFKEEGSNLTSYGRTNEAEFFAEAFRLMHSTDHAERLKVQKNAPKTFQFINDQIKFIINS
* marks the source's active call; other numbers are inactive results; u = inconclusive; x = no result given. Sampled rows, rich in hits. Any-hit rate of the full collection: about 3.5%. Cut-off read from the data, not from the text of the source, unless noted: active = inhibition above about 30%; inconclusive = no clear call, values can overlap the other calls; inactive = below that.

SMILES	SARS 3CLpro inh	BoNT F protease	Bead autofluor	BoNT A protease	Anthrax LF prot
Clc1cccc(N2CCN(CCCN3CCN(c4ccccc4)CC3)CC2)c1	x	-28	3499	-1	-10
CCOC(=O)C1CCCN(CC(O)COc2ccccc2C(C)=O)C1 (centres undefined)	-2	-1	22881*	0	-6
CCCC(=O)Nc1ccc(C#Cc2ccccc2)cc1	2	5	18787*	4	-8
O=C(CN1CCOCC1)Nc1ccccc1Cl	-4	1	6200	-1	5
Cc1nn(CC(=O)O)c(C)c1Cl	4	1	6505	1	0
CCC(=O)N(CC)C1=C(O)c2ccccc2C(=O)C1=O	-1	-2	20676*	0	1
COc1cc(C(=O)O)ccc1OCc1c(C)noc1C	-1	-2	21283*	-1	0
COc1ccc(CN2C(=O)CC(=O)NC2=O)cc1	-4	1	21705*	u	-3
CCOC(=O)N1CCC(NC(=O)c2cccn3c(=O)c4cc(Br)ccc4nc23)CC1	1	6	18434*	3	0
Cc1cc(NS(=O)(=O)c2ccc(CC(C)C)cc2)no1	-1	3	18585*	3	-2
O=C(O)Cn1cc(/C=C2\C(=O)NC(=O)N(c3ccc(Cl)cc3)C2=O)c2ccccc21	4	20	3526	2	-20
CC1=C(C(=O)NCc2ccccc2)C(c2ccccc2OCC(N)=O)NC(=O)N1 (centres undefined)	2	0	10262	0	2
Cc1ccc([N+](=O)[O-])cc1N=C(c1cccc([N+](=O)[O-])c1)N1CCOCC1	5	22	4532	0	-5
CCCCN(CCCC)S(=O)(=O)c1ccc(NC(=O)CN2CCOCC2)cc1	-1	4	20756*	5	1
COCCCn1c(SCC(=O)Nc2ccc(C)cc2)nc2ccccc2c1=O	6	-2	2514	0	0
COC(=O)C1CCN(C(=O)CSc2nc3ccc(OC)cc3[nH]2)CC1	-3	-2	4335	0	-1
Cc1nc(N(C)C)c2sc(=S)n(Cc3ccccc3)c2n1	-2	-6	4431	0	0
CCOC(=O)C1=NN2C(O)C3(C)CC(C(=O)OCC)=NN3C(O)C2(C)C1 (centres undefined)	x	0	3006	0	2
COc1ccc(/C=C/C(=O)OCC(=O)NC2CCCCC2C)c(OC)c1 (centres undefined)	x	-2	4052	0	5
O=[N+]([O-])/C=C/c1cn(Cc2ccc(Cl)cc2)c2ccccc12	7	12	4418	39*	21
CCN1CCCC1CN=Cc1c(O)n(-c2ccccc2)c(=O)c2ccccc12 (centres undefined)	0	4	27436*	u	4
Cc1cc(NS(=O)(=O)c2ccc(NC(=O)c3oc4ccccc4c3C)cc2)no1	4	-1	22342*	0	3
O=C(Nc1cccc(Cl)c1)Nc1cccc(Cl)c1	-2	-12	3494	0	4
O=C(CC(C(=O)N1CCc2ccccc21)n1ccnc1)NCc1ccccc1 (centres undefined)	0	9	18019*	10	-5
O=C(Nc1ccccc1)OCN1C(=O)c2ccccc2C1=O	-3	-6	17484*	-2	-2
SMILES	SARS 3CLpro inh	BoNT F protease	Bead autofluor	BoNT A protease	Anthrax LF prot
Clc1ccc(CSc2ccc(-c3ccccn3)nn2)cc1	1	-4	4754	-2	-3
Cc1ccccc1-n1c(N)c(C(=O)Nc2ccc(F)cc2)sc1=S	3	0	3244	0	-3
Cc1ccc(N2CCN(C(=O)N3CCCC3)CC2)cc1C	-1	2	16586*	0	-3
Oc1ccccc1C1N=C(c2ccccc2)NC(c2ccccc2)=N1	3	0	22671*	1	0
Cc1ccc(NC(=O)CN2C(=O)COc3ccc(C)cc32)nc1	-5	6	21570*	4	-2
CC(=O)Nc1ccc(N2C(C(C)=O)=NN(c3ccccc3)C2c2cccs2)cc1 (centres undefined)	-2	0	19872*	-1	1
COc1ccc(NC(=O)CSc2nnc(-c3cccnc3)o2)cc1	4	9	21010*	5	-1
O=C(CN1CCCCC1)N/N=C/c1ccccc1Br	-3	30	2973	5	-1
Cc1ccc2nc(C3CCN(CC(=O)N4CCCCCC4)CC3)[nH]c2c1	4	0	23345*	0	4
Cc1ccc(N2C(=O)c3n[nH]c(C)c3C2c2ccco2)cc1 (centres undefined)	0	-2	22119*	u	-2
Cc1cc(NS(=O)(=O)c2ccc(NC(=O)C(C)Oc3ccc(Cl)cc3)cc2)no1 (centres undefined)	6	20	17111*	16	2
C=CCOc1ccc(/C=C2/C(=O)ON=C2C)cc1OC	-2	2	3879	-6	-2
O=C(CSc1ncnc2c1oc1ccccc12)Nc1cccc(C(F)(F)F)c1	1	-5	5628	-1	-4
COc1ccc2c(c1)CC1(CN2C)C(=O)NC(=O)N(c2ccc(F)cc2)C1=O (centres undefined)	3	0	22766*	0	-1
COc1ccccc1CCNC1CCCCCC1	-1	-16	2899	0	-1
COc1cc(C=O)ccc1OCc1c(C)noc1C	-7	-4	21666*	-3	-4
O=C(O)C1CC1C(=O)Nc1cc(F)ccc1F (centres undefined)	4	-4	4176	0	-8
CN(CC(=O)Nc1cccc(F)c1)C(=O)c1ccccc1Cc1ccccc1	x	1	6160	0	-4
CN1CCC(=NNC(=O)c2ccco2)CC1	4	-1	3065	0	-2
CCN(CCCn1c(SCC#N)nc2ccccc2c1=O)c1ccccc1	-3	0	19328*	2	-16
O=C(c1ccco1)N1CCN(C(=O)c2nn3cccnc3c2Cl)CC1	0	-1	22749*	0	-1
Cc1cccc(OCc2nc(-c3nonc3N)no2)c1C	0	-3	22795*	u	-1
Cc1ccc(Cn2ccc(NC(=O)c3cc(-c4ccccc4)on3)n2)cc1	-2	-12	8729	u	-4
CCOC(=O)CSc1nnc(-c2nnc(SCC(=O)OCC)n2CC)n1CC	-5	14	16806*	11	5
O=C(Oc1ccccc1)N1CCN(c2ccccc2F)CC1	6	38*	3580	-2	-1
O=C(CCCn1c(SCC(=O)c2ccc(F)cc2)nc2ccccc2c1=O)NCc1ccccc1	1	6	8388	0	-11
O=P(Nc1cccnc1)(Oc1ccccc1Cl)Oc1ccccc1Cl	-6	86*	7876	7	30*
O=C(CCNC(=O)c1ccccc1Cl)Nc1ccc(S(=O)(=O)Nc2ncccn2)cc1	-2	-3	3559	0	0
CCCCc1c(O)nc(N2CCN(Cc3ccccc3)CC2)[nH]c1=O	6	4	21940*	2	0

Screens as filed in PubChem.
